Assay outcomes deposited in PubChem BioAssay by The Scripps Research Institute Molecular Screening Center.
CHO-K1 Ca antag: M1 antagonist counterscreen hit in parental CHO-K1 cells | ATP-induced calcium, Fluo-8 fluorescence | inhibition, % at 3 µM | hit rate 0.6% among 360,000 | AID 602250;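 active means inhibition above a per-plate cutoff, the plate's mean sample inhibition plus 3 SD, cut at about 24% in these data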
CHO-K1 Ca PAM: M1 PAM counterscreen hit in parental CHO-K1 cells; ATP EC20, Fluo-8 calcium fluorescence; 0% at ATP EC20, 100% at ATP max; activation, % at 3 µM; hit rate 0.02% among 360,000; AID 602247;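 active means activation above the run cutoff, the mean activation of all test compounds plus 3 SD, cut at about 40% in these data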;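 further: peak over basal fluorescence ratio in a 140 s read after ATP addition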
CHO-K1 Ca ag: counter-screen for M1 agonists: effect in parental CHO-K1 cells; hit rate 0.48% among 360,000; Fluo-8 calcium fluorescence; scaled to maximal ATP response, vehicle zero; activation, % at 3 µM; in the data active means activation above about 15%;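 further: untransfected CHO-K1 host cells lacking M1 receptor as counterscreen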
CHRM1 agonist: agonists of human M1 muscarinic receptor. P11229. CHO-K1 hM1, Fluo-8 calcium fluorescence, agonist mode; 0% DMSO, 100% acetylcholine EC100. activation, % at 3 µM. hit rate 0.33% among 360,000. AID 588814;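 active means activation above the run's mean compound activation plus 3 SD, cut at about 16% in these data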;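 further: peak over basal fluorescence ratio within a 140 s kinetic read after compound addition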
Target sequence (P11229 whole entry, looked up): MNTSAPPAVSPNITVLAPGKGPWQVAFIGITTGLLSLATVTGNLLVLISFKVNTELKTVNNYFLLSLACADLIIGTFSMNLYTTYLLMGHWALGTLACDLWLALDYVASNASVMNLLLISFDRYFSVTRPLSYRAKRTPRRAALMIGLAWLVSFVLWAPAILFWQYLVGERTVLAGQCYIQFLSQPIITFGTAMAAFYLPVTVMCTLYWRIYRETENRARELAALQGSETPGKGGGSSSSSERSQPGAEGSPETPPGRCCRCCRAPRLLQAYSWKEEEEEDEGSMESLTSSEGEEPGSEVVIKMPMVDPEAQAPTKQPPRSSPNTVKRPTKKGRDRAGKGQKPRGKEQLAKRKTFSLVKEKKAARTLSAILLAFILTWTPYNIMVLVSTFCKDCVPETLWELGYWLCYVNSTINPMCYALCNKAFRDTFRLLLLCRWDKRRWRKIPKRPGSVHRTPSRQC
CHRM1 PAM: potentiates human M1 receptor response to acetylcholine; AID 588819; CHO-K1 hM1, Fluo-8 calcium fluorescence, ACh EC20; 0% = ACh EC20, 100% = maximal ACh; hit rate 0.088% among 360,000; P11229; activation, % at 3 µM; in the data active means activation above about 19%, passing the limit was not always enough
M1 antag: blocks human M1 muscarinic receptor. hit rate 1.3% among 360,000. inhibition, % at 3 µM. P11229. CHO-K1 hM1, Fluo-8 calcium fluorescence, ACh EC80 antagonist;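 active means percent inhibition above its own plate's cutoff, namely the mean of that plate's compound wells plus 3 SD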;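 further: peak over basal fluorescence ratio during 140 s after agonist addition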
Numbers stand for hits; . = inactive. Hits are enriched below; roughly 2.3% of the tested compounds scored in any of these assays.

SMILES	CHO-K1 Ca antag	CHO-K1 Ca PAM	CHO-K1 Ca ag	CHRM1 agonist	CHRM1 PAM	M1 antag
CC1C(=O)N(Cc2cn(Cc3ccco3)nn2)CCS(=O)(=O)N1Cc1ccc(-c2ccccc2)cc1 (stereo not drawn)	.	.	.	.	.	.
CCN1CCN(C(=O)CCc2nnc3ccc(N4CCC5(CC4)OCCO5)nn23)CC1	.	.	.	.	.	.
CC(=O)c1c(N2CCCC2)nc(=S)n(-c2ccccc2)c1C	.	.	.	.	.	75
CN(C)CC#CCC(O)(c1ccccc1)c1ccccc1	.	.	.	.	.	87.1
Cc1cccc(CSc2cccc3cccnc23)c1	.	.	.	.	.	.
COc1cc2c(cc1OC)CN(C(=O)c1ccc(Cl)c(S(=O)(=O)N3CCCC3)c1)CC2	.	.	.	.	.	.
CCn1c(SCC(=O)c2ccc(NS(=O)(=O)c3ccccc3)cc2)nnc1-c1cccs1	23.7	.	.	.	.	.
CCC(=O)c1ccc(OC(=O)c2ccc(Br)o2)cc1	.	.	43.1	80.6	.	.
CNS(=O)(=O)c1cccc(C(=O)OCc2cc(=O)oc3c(C)c(O)ccc23)c1	.	.	15	.	.	.
COC(=O)c1cc(OC(=O)CCc2ccc(OC)c(OC)c2)cc(C(=O)OC)c1	.	.	.	.	.	.
Cc1ccc(S(=O)(=O)N2CCC(C(=O)NNS(=O)(=O)c3ccc(Cl)cc3)CC2)cc1	.	.	.	.	.	.
CCOC(=O)N1CCN(Cc2c(O)ccc3ccccc23)CC1	.	.	16.0	.	.	.
Cc1cc(C)n2nc(C(=O)OCC(=O)N(C)CC(=O)Nc3ccccc3Cl)nc2n1	.	.	.	.	.	.
CCOc1ccc(NS(=O)(=O)c2ccc(C(=O)NCC(c3ccco3)N(C)C)cc2)cc1 (stereo not drawn)	.	.	.	.	.	.
COc1ccc(-c2nc(C#N)c(N3CCN(c4ccccc4)CC3)o2)cc1	.	.	.	.	.	29
COc1ccc(NS(=O)(=O)c2cccc(C(=O)NCc3ccccc3CN3CCOCC3)c2)cc1	.	.	.	22.9	.	.
CN(C)C(C)(C)C#CCCCCC#CC(C)(C)N(C)C	.	.	.	.	.	.
COc1ccc(NC(=O)CN(C)C(=O)c2ccc(NS(=O)(=O)c3cccc([N+](=O)[O-])c3)cc2)cc1	33.4	.	.	.	.	.
S=C1NC[C@H](Cc2ccccc2)N1CCCCC1CCCCC1	.	.	.	.	.	.
CCC(=O)c1ccc(OCC(=O)Nc2nc(C)cs2)cc1	.	.	.	.	.	.
CCC(=O)Nc1cc(-c2cc3ccccc3oc2=O)ccc1OC	.	.	.	.	.	.
COc1cccc(NC(=O)N2CCC(NC(=O)C3CCCCC3)CC2)c1	.	.	.	.	28	.
CN(C(=O)Nc1ccccc1)C1CCCc2ccccc21 (stereo not drawn)	.	.	16.1	.	.	.
CCN(CC)CCOC(=O)C12CC3CC(CC(C3)C1)C2	.	.	.	.	.	40.8
COc1ccc(C(CNC(=O)c2oc3ccc(OC)cc3c2C)N2CCCC2)cc1 (stereo not drawn)	30.1	.	.	.	.	.
SMILES	CHO-K1 Ca antag	CHO-K1 Ca PAM	CHO-K1 Ca ag	CHRM1 agonist	CHRM1 PAM	M1 antag
CCOC(=O)c1ccccc1NC(=O)CN(c1ccccc1C)S(C)(=O)=O	30	.	.	.	.	.
Cc1ccc(F)c(CNC(=O)C2CCC(=O)N(Cc3ccccn3)C2)c1F (stereo not drawn)	26.8	.	.	.	.	.
CCOC(=O)C1CCN(S(=O)(=O)c2ccc(C)c(C)c2)CC1	.	.	16.7	.	.	.
O=C(NCCCO)C(=O)NCc1ccncc1	.	.	.	.	.	.
CC1C(=O)N(Cc2cn(CCC3OCCCO3)nn2)CCS(=O)(=O)N1Cc1ccc(-c2ccc(Cl)c(Cl)c2)cc1 (stereo not drawn)	.	.	.	.	.	31
CCCOc1ccc(C(C(=O)OCCN(CC)CC)c2ccccc2)cc1 (stereo not drawn)	.	.	.	.	.	98
Cc1ccc(C(=O)/C=C/c2cn(CC(O)CN3CCOCC3)c3ccccc23)cc1 (stereo not drawn)	.	.	16.3	.	.	.
O=C(Cc1ccc(S(=O)(=O)N2CCOCC2)s1)N1CCN(S(=O)(=O)c2ccccc2[N+](=O)[O-])CC1	.	.	.	.	.	32
CC1CCN(Cc2cc(=O)oc3ccc4ccccc4c23)CC1	.	.	.	.	.	.
COc1ccc(CNc2ncnc3sccc23)cc1OC	.	.	16.4	.	.	.
O=C(Nc1cccc(S(=O)(=O)NC2=NCCC2)c1)c1cn(-c2ccccc2)nc1-c1ccc(F)cc1	.	.	.	.	.	.
COc1ccc(NC(=O)C2CCN(S(=O)(=O)c3ccc(OC)c(OC)c3)CC2)c(OC)c1	26	.	.	.	.	.
Cc1cc(C)cc(OCC(=O)Nc2ccc(N3CCN(C(=O)c4ccco4)CC3)cc2)c1	.	.	.	.	.	32.9
O=C(Nc1ccccc1)c1ccccc1OCC(O)CN1C(=O)c2ccccc2S1(=O)=O (stereo not drawn)	.	.	.	.	.	49.9
CNS(=O)(=O)c1cccc(C(=O)NCC(c2cccs2)N(C)C)c1 (stereo not drawn)	.	.	.	.	.	.
CCCCNC(=O)C1(C)CCCCN1C(=O)c1ccc2ccccc2n1 (stereo not drawn)	.	.	.	.	.	.
COc1ccccc1-c1nc(-c2ccc(C)nc2OC)no1	26.0	.	.	.	.	.
Cc1ccc(S(=O)(=O)Nc2c3ccccc3nc(=O)n2-c2ccccc2)cc1	26.0	.	.	.	.	.
COc1ccc(CCNC(=O)c2ccc(CS(=O)(=O)c3ccc(Cl)cc3)o2)cc1OC	.	.	17	.	.	30
COC(=O)CCC(=O)OC1(C)C(=O)C=C2C=C(C3CC3)N(CCCCO)C=C2C1=O (stereo not drawn)	.	.	.	.	.	.
CC1CN(C2CCCCC2)C(=O)NC1=O (stereo not drawn)	.	.	.	.	.	.
CC(=O)Nc1ccc(C(=O)NC2CCSc3ccccc32)cc1 (stereo not drawn)	.	.	.	.	.	.
O=S1(=O)CC(N2CC=CC2)CN1Cc1ccc(F)cc1 (stereo not drawn)	29	.	.	.	.	.
COc1ccc(N)c2c1C(=O)c1ccccc1C2=O	.	.	.	.	.	.
